Experimental data published in PubChem BioAssay (NCI).
About 79,000 compounds went through this panel and 15% of them were active in at least one assay; those are over-represented in the sample as a whole. A number with no mark means an inactive call. The source made the active and inactive calls. Cut-off read from the data, not from the text of the source: active = growth inhibition above about 70%; inactive = the rest.

Key:
[1] = NCI Yeast Anticancer Drug Screen. Data for the rad52 strain (AID 147);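 note: 0% = growth of vehicle-treated control cultures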; details: S. cerevisiae rad52 mutant growth inhibition, active compounds read high
Outline: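 Read-out: growth inhibition versus vehicle-treated controls. Cells were a DNA repair-deficient yeast strain treated with compounds.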

[2] = NCI Yeast Anticancer Drug Screen. Data for the wt1 strain (AID 149);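 note: 0% = growth of vehicle-treated wt1 cultures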; details: S. cerevisiae wt1 strain (SPY 50644) growth inhibition, active compounds read high
Outline: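 wt1 strain grown with compound or vehicle; inhibition taken from the growth difference.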

[3] = NCI Yeast Anticancer Drug Screen. Data for the rad50EPP+ strain (AID 151);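 note: 0% = growth of vehicle-treated control cultures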; details: S. cerevisiae rad50 mutant strain, active compounds read high
Outline: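 Growth inhibition read against vehicle controls in rad50EPP+ yeast, a strain altered in DNA damage repair, after compound exposure.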

[4] = NCI Yeast Anticancer Drug Screen. Data for the mgt1 strain (AID 153); details: S. cerevisiae mgt1 mutant growth inhibition, active compounds read high
Outline: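 mgt1 yeast grown with test compound; read-out is growth inhibition versus vehicle-treated cultures.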

[5] = NCI Yeast Anticancer Drug Screen. Data for the rad50 strain (AID 155);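 note: 0% = growth of vehicle-only cultures of the same strain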; details: S. cerevisiae rad50 strain growth inhibition, active compounds read high
Outline: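 DNA repair mutant yeast, compound exposure, growth read-out; inhibition is taken relative to vehicle.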

[6] = NCI Yeast Anticancer Drug Screen. Data for the mec2-1 strain (AID 157); details: S. cerevisiae mec2-1 strain, active compounds read high
Outline: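 Yeast mec2-1 mutant treated with compound. Readout: growth inhibition vs vehicle controls.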

[7] = NCI Yeast Anticancer Drug Screen. Data for the rad14 strain (AID 159);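 note: 0% = growth of vehicle-treated control cultures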; details: S. cerevisiae rad14 strain growth inhibition, active compounds read high
Outline: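 DNA repair-defective yeast, compound-exposed; % growth inhibition derived by comparison with vehicle-treated controls.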

[8] = NCI Yeast Anticancer Drug Screen. Data for the sgs1 mgt1 strain (AID 161);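 note: 0% = growth of cultures given vehicle only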; details: S. cerevisiae sgs1 mgt1 strain, active compounds read high
Outline: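 Inhibition of yeast growth, normalised to vehicle-treated controls, is reported for a strain bearing genetic alterations in DNA damage repair.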

[9] = NCI Yeast Anticancer Drug Screen. Data for the CLN2oe strain (AID 163);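 note: 0% = growth of vehicle-only control cultures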; details: S. cerevisiae CLN2oe strain, active compounds read high
Outline: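 Read-out: yeast growth inhibition, expressed relative to vehicle-only controls. The strain bears an engineered cell-cycle alteration.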

[10] = NCI Yeast Anticancer Drug Screen. Data for the cln2 rad14 strain (AID 165);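 note: 0% = growth equal to vehicle treated cultures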; details: S. cerevisiae cln2 rad14 strain, active compounds read high
Outline: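 cln2 rad14 yeast strain; compound exposure; growth inhibition read vs vehicle controls.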

[11] = NCI Yeast Anticancer Drug Screen. Data for the bub3 strain (AID 167); details: S. cerevisiae bub3 mutant strain, active compounds read high
Outline: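 In this screen, a yeast mutant lacking normal mitotic checkpoint function is challenged with compound. Relative growth versus vehicle gives the inhibition value.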

[12] = NCI Yeast Anticancer Drug Screen. Data for the wt2 strain (AID 169);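 note: 0% = growth of vehicle-treated yeast cultures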; details: S. cerevisiae wt2 strain growth inhibition, active compounds read high
Outline: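 Read-out: growth inhibition versus vehicle-treated control cultures after compound exposure of the yeast strain.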

[13] = NCI Yeast Anticancer Drug Screen. Data for the mlh1 strain (AID 171);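 note: 0% = growth of vehicle-treated control cultures of the same strain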; details: S. cerevisiae mlh1 strain growth inhibition, active compounds read high
Outline: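 Read-out: growth inhibition versus vehicle controls. Strain: engineered yeast with a defined DNA repair or cell cycle defect, compound-treated.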

[14] = NCI Yeast Anticancer Drug Screen. Data for the sgs1 strain (AID 173);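 note: 0% = growth of vehicle-only control cultures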; details: S. cerevisiae sgs1 mutant, active compounds read high
Outline: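 Read-out: yeast growth inhibition relative to vehicle controls, following compound exposure of a strain with a defined DNA repair/cell cycle alteration.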

[15] = NCI Yeast Anticancer Drug Screen. Data for the mlh1 rad18 strain (AID 175); details: S. cerevisiae mlh1 rad18 strain growth inhibition, active compounds read high
Outline: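 Yeast w/ defined DNA-repair lesions; compound exposure; growth vs vehicle controls → % inhibition.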

[16] = NCI Yeast Anticancer Drug Screen. Data for the rad18 strain (AID 177); details: S. cerevisiae rad18 mutant growth inhibition, active compounds read high
Outline: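 Readout: growth inhibition vs vehicle controls. Cells: genetically altered yeast strain, DNA repair defect.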

[17] = at 5.0 µM (retest, dose inferred, filed as 0.5)
[18] = at 50.0 µM (retest, dose inferred, filed as 5.0)

O=[N+]([O-])c1ccc(/C=C\c2ccc3c(c2)OCO3)c([N+](=O)[O-])c1
growth inhibition ([1]; at 1.2 µM): 3% | growth inhibition ([1]; at 3.7 µM): 12% | growth inhibition ([1]; at 11.0 µM): 26% | growth inhibition ([1]; at 33.0 µM): 54% | growth inhibition ([1]; at 100.0 µM): 83% (active) | growth inhibition ([2]; at 1.2 µM): -2% | growth inhibition ([2]; at 3.7 µM): -2% | growth inhibition ([2]; at 11.0 µM): 2% | growth inhibition ([2]; at 33.0 µM): 6% | growth inhibition ([2]; at 100.0 µM): 35% | growth inhibition ([3]; at 1.2 µM): 12% | growth inhibition ([3]; at 3.7 µM): 30% | growth inhibition ([3]; at 11.0 µM): 69% | growth inhibition ([3]; at 33.0 µM): 84% (active) | growth inhibition ([3]; at 100.0 µM): 78% (active) | growth inhibition ([4]; at 1.2 µM): -2% | growth inhibition ([4]; at 3.7 µM): 2% | growth inhibition ([4]; at 11.0 µM): 5% | growth inhibition ([4]; at 33.0 µM): 20% | growth inhibition ([4]; at 100.0 µM): 17% | growth inhibition ([5]; at 1.2 µM): 3% | growth inhibition ([5]; at 3.7 µM): 15% | growth inhibition [5, 17]: 33% | growth inhibition ([5]; at 11.0 µM): 29% | growth inhibition ([5]; at 33.0 µM): 54% | growth inhibition [5, 18]: 92% (active) | growth inhibition ([5]; at 50.0 µM): 85.2% (active) | growth inhibition ([5]; at 100.0 µM): 85% (active) | growth inhibition ([6]; at 1.2 µM): -3% | growth inhibition ([6]; at 3.7 µM): -3% | growth inhibition [6, 17]: 9% | growth inhibition ([6]; at 11.0 µM): 3% | growth inhibition ([6]; at 33.0 µM): 20% | growth inhibition [6, 18]: 97% (active) | growth inhibition ([6]; at 50.0 µM): 83% (active) | growth inhibition ([6]; at 100.0 µM): 80% (active) | growth inhibition ([7]; at 1.2 µM): 1% | growth inhibition ([7]; at 3.7 µM): 2% | growth inhibition ([7]; at 11.0 µM): 12% | growth inhibition ([7]; at 33.0 µM): 24% | growth inhibition ([7]; at 100.0 µM): 80% (active) | growth inhibition [8, 17]: 11% | growth inhibition [8, 18]: 88% (active) | growth inhibition ([8]; at 50.0 µM): 78.6% (active) | growth inhibition ([9]; at 1.2 µM): -2% | growth inhibition ([9]; at 3.7 µM): -3% | growth inhibition ([9]; at 11.0 µM): 7% | growth inhibition ([9]; at 33.0 µM): 16% | growth inhibition ([9]; at 100.0 µM): 25% | growth inhibition [10, 17]: 2% | growth inhibition [10, 18]: 76% (active) | growth inhibition ([10]; at 50.0 µM): 25.2% | growth inhibition ([11]; at 1.2 µM): -7% | growth inhibition ([11]; at 3.7 µM): -7% | growth inhibition [11, 17]: 2% | growth inhibition ([11]; at 11.0 µM): -5% | growth inhibition ([11]; at 33.0 µM): 28% | growth inhibition [11, 18]: 93% (active) | growth inhibition ([11]; at 50.0 µM): 99% (active) | growth inhibition ([11]; at 100.0 µM): 68% | growth inhibition ([12]; at 1.2 µM): -2% | growth inhibition ([12]; at 3.7 µM): -3% | growth inhibition ([12]; at 11.0 µM): -1% | growth inhibition ([12]; at 33.0 µM): 8% | growth inhibition ([12]; at 100.0 µM): 66% | growth inhibition ([13]; at 1.2 µM): -1% | growth inhibition ([13]; at 3.7 µM): 1% | growth inhibition ([13]; at 11.0 µM): 7% | growth inhibition ([13]; at 33.0 µM): 16% | growth inhibition ([13]; at 100.0 µM): 63% | growth inhibition ([14]; at 1.2 µM): -2% | growth inhibition ([14]; at 3.7 µM): 1% | growth inhibition ([14]; at 11.0 µM): 9% | growth inhibition ([14]; at 33.0 µM): 19% | growth inhibition ([14]; at 100.0 µM): 79% (active) | growth inhibition [15, 17]: 12% | growth inhibition [15, 18]: 96% (active) | growth inhibition ([15]; at 50.0 µM): 65.7% | growth inhibition ([16]; at 1.2 µM): -1% | growth inhibition ([16]; at 3.7 µM): 6% | growth inhibition ([16]; at 11.0 µM): 11% | growth inhibition ([16]; at 33.0 µM): 27% | growth inhibition ([16]; at 100.0 µM): 64%

CC(=O)NC(c1nc2cc(C)c(C)cc2[nH]1)c1nc2cc(C)c(C)cc2[nH]1
growth inhibition ([1]; at 1.2 µM): 0% | growth inhibition ([1]; at 3.7 µM): -2% | growth inhibition ([1]; at 11.0 µM): 5% | growth inhibition ([1]; at 33.0 µM): 28% | growth inhibition ([1]; at 100.0 µM): 62% | growth inhibition ([2]; at 1.2 µM): -20% | growth inhibition ([2]; at 3.7 µM): -28% | growth inhibition ([2]; at 11.0 µM): -14% | growth inhibition ([2]; at 33.0 µM): 16% | growth inhibition ([2]; at 100.0 µM): 62% | growth inhibition ([3]; at 1.2 µM): -1% | growth inhibition ([3]; at 3.7 µM): 7% | growth inhibition ([3]; at 11.0 µM): 1% | growth inhibition ([3]; at 33.0 µM): 19% | growth inhibition ([3]; at 100.0 µM): 47% | growth inhibition ([4]; at 1.2 µM): 11% | growth inhibition ([4]; at 3.7 µM): 19% | growth inhibition ([4]; at 11.0 µM): 31% | growth inhibition ([4]; at 33.0 µM): 59% | growth inhibition ([4]; at 100.0 µM): 80% (active) | growth inhibition ([5]; at 1.2 µM): 13% | growth inhibition ([5]; at 3.7 µM): 4% | growth inhibition [5, 17]: 29% | growth inhibition ([5]; at 11.0 µM): 15% | growth inhibition ([5]; at 33.0 µM): 39% | growth inhibition [5, 18]: 94% (active) | growth inhibition ([5]; at 50.0 µM): 61.3% | growth inhibition ([5]; at 100.0 µM): 67% | growth inhibition ([6]; at 1.2 µM): 11% | growth inhibition ([6]; at 3.7 µM): 15% | growth inhibition [6, 17]: 36% | growth inhibition ([6]; at 11.0 µM): 22% | growth inhibition ([6]; at 33.0 µM): 42% | growth inhibition [6, 18]: 94% (active) | growth inhibition ([6]; at 50.0 µM): 37.2% | growth inhibition ([6]; at 100.0 µM): 78% (active) | growth inhibition ([7]; at 1.2 µM): -22% | growth inhibition ([7]; at 3.7 µM): -21% | growth inhibition ([7]; at 11.0 µM): -9% | growth inhibition ([7]; at 33.0 µM): 21% | growth inhibition ([7]; at 100.0 µM): 66% | growth inhibition [8, 17]: -16% | growth inhibition [8, 18]: 78% (active) | growth inhibition ([8]; at 50.0 µM): 57.5% | growth inhibition ([9]; at 1.2 µM): -11% | growth inhibition ([9]; at 3.7 µM): 2% | growth inhibition ([9]; at 11.0 µM): -18% | growth inhibition ([9]; at 33.0 µM): 12% | growth inhibition ([9]; at 100.0 µM): 62% | growth inhibition [10, 17]: 51% | growth inhibition [10, 18]: 92% (active) | growth inhibition ([10]; at 50.0 µM): 42.8% | growth inhibition ([11]; at 1.2 µM): -2% | growth inhibition ([11]; at 3.7 µM): 15% | growth inhibition [11, 17]: 16% | growth inhibition ([11]; at 11.0 µM): 22% | growth inhibition ([11]; at 33.0 µM): 56% | growth inhibition [11, 18]: 82% (active) | growth inhibition ([11]; at 50.0 µM): 63.1% | growth inhibition ([11]; at 100.0 µM): 82% (active) | growth inhibition ([12]; at 1.2 µM): -27% | growth inhibition ([12]; at 3.7 µM): -25% | growth inhibition ([12]; at 11.0 µM): -20% | growth inhibition ([12]; at 33.0 µM): 20% | growth inhibition ([12]; at 100.0 µM): 60% | growth inhibition ([13]; at 1.2 µM): -45% | growth inhibition ([13]; at 3.7 µM): -33% | growth inhibition ([13]; at 11.0 µM): -17% | growth inhibition ([13]; at 33.0 µM): 19% | growth inhibition ([13]; at 100.0 µM): 64% | growth inhibition ([14]; at 1.2 µM): -4% | growth inhibition ([14]; at 3.7 µM): -2% | growth inhibition ([14]; at 11.0 µM): -1% | growth inhibition ([14]; at 33.0 µM): 36% | growth inhibition ([14]; at 100.0 µM): 73% (active) | growth inhibition [15, 17]: 35% | growth inhibition [15, 18]: 95% (active) | growth inhibition ([15]; at 50.0 µM): 37.6% | growth inhibition ([16]; at 1.2 µM): -4% | growth inhibition ([16]; at 3.7 µM): 1% | growth inhibition ([16]; at 11.0 µM): 6% | growth inhibition ([16]; at 33.0 µM): 22% | growth inhibition ([16]; at 100.0 µM): 55%
